According to publication PMC3404119, “Topology and Dynamics of the Zebrafish Segmentation Clock Core Circuit”:

How the values were obtained:
Her1-GFP homodimer = target: T1, Her1-GFP homodimer (zebrafish (Danio rerio), UniProt Q90463 1-328); experiment: MITOMI; PPARgamma-mCherry co-present (non-interacting control); TnT SP6 wheat germ expression extract on MITOMI chip, 3 h at room temperature; salt and pH not stated; PBS used for washing; high values mean tight binding; details: protein: ivt; tags: C-terminal GFP; chain copies: 2; label: Cy5; dsDNA, one strand shown
T1 sequence: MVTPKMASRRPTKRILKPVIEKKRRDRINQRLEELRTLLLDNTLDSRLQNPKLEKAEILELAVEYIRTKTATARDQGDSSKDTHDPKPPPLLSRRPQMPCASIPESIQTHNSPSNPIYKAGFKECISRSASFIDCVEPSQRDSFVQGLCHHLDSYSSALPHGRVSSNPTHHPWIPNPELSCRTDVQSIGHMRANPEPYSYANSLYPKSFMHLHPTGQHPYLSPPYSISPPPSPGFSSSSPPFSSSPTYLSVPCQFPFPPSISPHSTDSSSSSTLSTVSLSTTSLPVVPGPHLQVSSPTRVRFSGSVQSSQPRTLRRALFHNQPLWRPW

[1] = target: T2, Her7 (coupled to chip, Fig 2D);Hes6-mCherry (zebrafish (Danio rerio);zebrafish …, UniProt Q9I9K1;Q6P0J1 1-206;1-226, |); experiment: MITOMI; Her7:Hes6 heterodimer, Her7 coupled to chip and Hes6-mCherry in solution; TnT SP6 wheat germ expression extract on MITOMI chip, 3 h at room temperature; salt and pH not stated; PBS used for washing; high values mean tight binding; details: protein: ivt;ivt; copies: 1;1; label: Cy5; dsDNA, one strand shown
T2 sequence 1: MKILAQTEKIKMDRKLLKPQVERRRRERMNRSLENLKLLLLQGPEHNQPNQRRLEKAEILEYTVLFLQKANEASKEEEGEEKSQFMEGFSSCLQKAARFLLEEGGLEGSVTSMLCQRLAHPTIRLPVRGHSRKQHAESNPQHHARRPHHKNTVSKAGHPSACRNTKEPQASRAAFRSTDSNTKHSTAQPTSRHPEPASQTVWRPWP
T2 sequence 2: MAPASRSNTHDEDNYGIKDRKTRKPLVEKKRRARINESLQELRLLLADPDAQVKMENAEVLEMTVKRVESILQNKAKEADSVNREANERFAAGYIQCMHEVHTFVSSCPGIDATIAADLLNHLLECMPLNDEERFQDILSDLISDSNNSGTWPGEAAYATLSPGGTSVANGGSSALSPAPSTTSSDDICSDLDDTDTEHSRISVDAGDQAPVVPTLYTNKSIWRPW

CCGCGCGTGCCA
binding signal (Her1-GFP homodimer): 0.279 ± 0.0129 relative affinity (strongest site = 1)
binding signal [1]: 0.516 ± 0.0179 relative affinity (strongest site = 1)

GTTCGCGTGTGC
binding signal (Her1-GFP homodimer): 0.0452 ± 0.00123 relative affinity (strongest site = 1)
binding signal [1]: 0.1 ± 0.00206 relative affinity (strongest site = 1)

CAGCGCGTGCCT
binding signal (Her1-GFP homodimer): 0.227 ± 0.0107 relative affinity (strongest site = 1)
binding signal [1]: 0.4636 ± 0.00426 relative affinity (strongest site = 1)

TTCCACGGGTCT
binding signal (Her1-GFP homodimer): 0.0411 ± 0.00212 relative affinity (strongest site = 1)
binding signal [1]: 0.0587 ± 0.00207 relative affinity (strongest site = 1)

TGTCGCGTGCCA
binding signal (Her1-GFP homodimer): 0.597 ± 0.0246 relative affinity (strongest site = 1)
binding signal [1]: 0.531 ± 0.00964 relative affinity (strongest site = 1)

TTGCTCGTGCTT
binding signal (Her1-GFP homodimer): 0.0235 ± 0.00192 relative affinity (strongest site = 1)
binding signal [1]: 0.109 ± 0.00195 relative affinity (strongest site = 1)

AGGCGCGTGGTG
binding signal (Her1-GFP homodimer): 0.077 ± 0.00506 relative affinity (strongest site = 1)
binding signal [1]: 0.157 ± 0.00403 relative affinity (strongest site = 1)

AGCCACGTGGCT
binding signal (Her1-GFP homodimer): 0.57 ± 0.0193 relative affinity (strongest site = 1)
binding signal [1]: 0.347 ± 0.00813 relative affinity (strongest site = 1)

AGACACGCGCTA
binding signal (Her1-GFP homodimer): 0.118 ± 0.00385 relative affinity (strongest site = 1)
binding signal [1]: 0.2749 ± 0.00267 relative affinity (strongest site = 1)

TCACACCTGTGCAG
binding signal [1]: 0.02 ± 0.00133 relative affinity (strongest site = 1)

CGACACGTGCTC
binding signal (Her1-GFP homodimer): 0.416 ± 0.00933 relative affinity (strongest site = 1)
binding signal [1]: 0.638 ± 0.0296 relative affinity (strongest site = 1)

TCCCACGGGATT
binding signal (Her1-GFP homodimer): 0.0209 ± 0.00257 relative affinity (strongest site = 1)
binding signal [1]: 0.0207 ± 0.00168 relative affinity (strongest site = 1)

GGGCGCGTGCCG
binding signal (Her1-GFP homodimer): 0.576 ± 0.0101 relative affinity (strongest site = 1)
binding signal [1]: 0.748 ± 0.021 relative affinity (strongest site = 1)

TGGCACGTGTCC
binding signal (Her1-GFP homodimer): 1 ± 0.0321 relative affinity (strongest site = 1)
binding signal [1]: 1 ± 0.0512 relative affinity (strongest site = 1)

CGACACGCGGTG
binding signal (Her1-GFP homodimer): 0.0408 ± 0.00225 relative affinity (strongest site = 1)
binding signal [1]: 0.0849 ± 0.00174 relative affinity (strongest site = 1)

CGGCGCGTGCCA
binding signal (Her1-GFP homodimer): 0.73 ± 0.0316 relative affinity (strongest site = 1)
binding signal [1]: 0.959 ± 0.0356 relative affinity (strongest site = 1)

AAGCACGTGATC
binding signal (Her1-GFP homodimer): 0.0423 ± 0.00127 relative affinity (strongest site = 1)
binding signal [1]: 0.0912 ± 0.0018 relative affinity (strongest site = 1)

GCCCACGCGCCG
binding signal (Her1-GFP homodimer): 0.119 ± 0.00729 relative affinity (strongest site = 1)
binding signal [1]: 0.168 ± 0.00251 relative affinity (strongest site = 1)

CTGCTCGTGCTT
binding signal (Her1-GFP homodimer): 0.0197 ± 0.00116 relative affinity (strongest site = 1)
binding signal [1]: 0.103 ± 0.00315 relative affinity (strongest site = 1)

TATCTCGTGCTG
binding signal (Her1-GFP homodimer): 0.029 ± 0.0011 relative affinity (strongest site = 1)
binding signal [1]: 0.0758 ± 0.00824 relative affinity (strongest site = 1)

CAGCGCGTGTGC
binding signal (Her1-GFP homodimer): 0.057 ± 0.0015 relative affinity (strongest site = 1)
binding signal [1]: 0.179 ± 0.00225 relative affinity (strongest site = 1)

AAACACGAGCCA
binding signal (Her1-GFP homodimer): 0.0562 ± 0.00247 relative affinity (strongest site = 1)
binding signal [1]: 0.208 ± 0.00306 relative affinity (strongest site = 1)
